# ChEMBL document CHEMBL2218924, “A broad activity screen in support of a chemogenomic map for kinase signalling research and drug discovery” (Biochem J, 2013)
# How the values were obtained:
# [1] = target: Tyrosine-protein kinase Fer (Homo sapiens) (UniProt P16591); conditions: at 10 µM
# [2] = target: Tyrosine-protein kinase Fes/Fps (Homo sapiens) (UniProt P07332); conditions: at 1 µM
# [3] = target: Tyrosine-protein kinase Fes/Fps (Homo sapiens) (UniProt P07332); conditions: at 10 µM
# [4] = target: Tyrosine-protein kinase Fgr (Homo sapiens) (UniProt P09769); conditions: at 1 µM
# [5] = target: Vascular endothelial growth factor receptor 1 (Homo sapiens) (UniProt P17948); conditions: at 1 µM
# [6] = target: Vascular endothelial growth factor receptor 1 (Homo sapiens) (UniProt P17948); conditions: at 10 µM
# [7] = target: Receptor-type tyrosine-protein kinase FLT3 (Homo sapiens) (UniProt P36888); conditions: at 1 µM
# [8] = target: Receptor-type tyrosine-protein kinase FLT3 (Homo sapiens) (UniProt P36888); conditions: at 10 µM
# [9] = target: Vascular endothelial growth factor receptor 3 (Homo sapiens) (UniProt P35916); conditions: at 1 µM
# [10] = target: Vascular endothelial growth factor receptor 3 (Homo sapiens) (UniProt P35916); conditions: at 10 µM
# [11] = target: Macrophage colony-stimulating factor 1 receptor (Homo sapiens) (UniProt P07333); conditions: at 1 µM
# [12] = target: Tyrosine-protein kinase Fyn (Homo sapiens) (UniProt P06241); conditions: at 1 µM
# [13] = target: Tyrosine-protein kinase Fyn (Homo sapiens) (UniProt P06241); conditions: at 10 µM
# [14] = target: T1, Mitogen-activated protein kinase kinase kinase kinase 2 (Homo sapiens) (UniProt Q12851); conditions: at 1 µM
# T1 sequence (whole entry): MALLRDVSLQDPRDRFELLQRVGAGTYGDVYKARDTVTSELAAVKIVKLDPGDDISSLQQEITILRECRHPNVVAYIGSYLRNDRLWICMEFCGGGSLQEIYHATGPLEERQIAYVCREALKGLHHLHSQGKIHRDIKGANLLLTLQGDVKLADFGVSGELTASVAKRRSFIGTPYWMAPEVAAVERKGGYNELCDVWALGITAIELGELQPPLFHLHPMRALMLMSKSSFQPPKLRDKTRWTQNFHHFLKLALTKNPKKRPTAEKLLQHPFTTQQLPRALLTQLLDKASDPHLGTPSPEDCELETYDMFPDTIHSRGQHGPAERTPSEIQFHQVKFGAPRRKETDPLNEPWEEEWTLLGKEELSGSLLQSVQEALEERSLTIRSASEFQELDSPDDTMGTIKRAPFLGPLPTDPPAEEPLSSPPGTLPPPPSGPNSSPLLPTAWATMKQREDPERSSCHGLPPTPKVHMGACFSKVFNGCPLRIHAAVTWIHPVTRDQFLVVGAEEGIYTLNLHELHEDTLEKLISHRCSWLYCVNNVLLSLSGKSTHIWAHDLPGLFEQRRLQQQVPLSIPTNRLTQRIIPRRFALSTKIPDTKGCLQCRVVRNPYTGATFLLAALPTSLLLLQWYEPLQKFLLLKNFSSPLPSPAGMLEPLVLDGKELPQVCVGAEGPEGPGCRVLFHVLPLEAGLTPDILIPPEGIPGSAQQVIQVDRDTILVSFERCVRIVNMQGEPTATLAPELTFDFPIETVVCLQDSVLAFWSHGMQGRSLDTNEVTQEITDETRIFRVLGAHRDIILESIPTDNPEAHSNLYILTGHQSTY
# [15] = target: T1, Mitogen-activated protein kinase kinase kinase kinase 2 (Homo sapiens); conditions: at 10 µM
# [16] = target: G protein-coupled receptor kinase 5 (Homo sapiens) (UniProt P34947); conditions: at 10 µM
# [17] = target: G protein-coupled receptor kinase 6 (Homo sapiens) (UniProt P43250); conditions: at 10 µM
# [18] = target: T2, Rhodopsin kinase GRK7 (Homo sapiens) (UniProt Q8WTQ7); conditions: at 1 µM
# T2 sequence (whole entry): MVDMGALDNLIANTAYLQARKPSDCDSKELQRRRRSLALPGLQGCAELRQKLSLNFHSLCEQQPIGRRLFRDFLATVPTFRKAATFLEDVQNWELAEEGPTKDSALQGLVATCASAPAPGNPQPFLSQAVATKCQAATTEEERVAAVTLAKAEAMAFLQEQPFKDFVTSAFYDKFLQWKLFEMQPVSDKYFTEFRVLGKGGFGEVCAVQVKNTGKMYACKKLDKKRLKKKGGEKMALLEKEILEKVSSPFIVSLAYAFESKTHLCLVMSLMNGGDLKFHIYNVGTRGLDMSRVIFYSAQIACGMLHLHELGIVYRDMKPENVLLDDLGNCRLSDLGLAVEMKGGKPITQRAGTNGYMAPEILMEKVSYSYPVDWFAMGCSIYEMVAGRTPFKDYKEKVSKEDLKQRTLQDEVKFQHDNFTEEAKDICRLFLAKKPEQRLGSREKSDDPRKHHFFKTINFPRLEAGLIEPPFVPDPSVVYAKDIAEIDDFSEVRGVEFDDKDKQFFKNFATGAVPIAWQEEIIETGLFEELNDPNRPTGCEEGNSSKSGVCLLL
# [19] = target: Tyrosine-protein kinase Fgr (Homo sapiens) (UniProt P09769); conditions: at 10 µM
# [20] = target: Macrophage colony-stimulating factor 1 receptor (Homo sapiens) (UniProt P07333); conditions: at 10 µM
# Chain of Tyrosine-protein kinase Fyn (Homo sapiens) (P06241 2-537 limits assumed): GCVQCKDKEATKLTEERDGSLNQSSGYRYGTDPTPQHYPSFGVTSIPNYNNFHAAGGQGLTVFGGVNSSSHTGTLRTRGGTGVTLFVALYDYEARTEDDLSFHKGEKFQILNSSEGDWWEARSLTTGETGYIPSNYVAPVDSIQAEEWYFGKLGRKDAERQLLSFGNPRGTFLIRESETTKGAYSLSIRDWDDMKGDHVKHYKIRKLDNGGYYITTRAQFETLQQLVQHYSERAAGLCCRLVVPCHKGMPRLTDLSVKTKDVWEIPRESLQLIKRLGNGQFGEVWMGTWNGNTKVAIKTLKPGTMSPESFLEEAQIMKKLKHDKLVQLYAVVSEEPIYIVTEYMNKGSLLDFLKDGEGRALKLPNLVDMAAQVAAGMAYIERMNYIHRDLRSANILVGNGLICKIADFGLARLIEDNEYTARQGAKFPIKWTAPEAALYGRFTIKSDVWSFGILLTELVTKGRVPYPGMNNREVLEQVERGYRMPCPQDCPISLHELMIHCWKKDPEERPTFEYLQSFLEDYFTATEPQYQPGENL
# Chain of Tyrosine-protein kinase Fgr (Homo sapiens) (P09769 2-529 limits assumed): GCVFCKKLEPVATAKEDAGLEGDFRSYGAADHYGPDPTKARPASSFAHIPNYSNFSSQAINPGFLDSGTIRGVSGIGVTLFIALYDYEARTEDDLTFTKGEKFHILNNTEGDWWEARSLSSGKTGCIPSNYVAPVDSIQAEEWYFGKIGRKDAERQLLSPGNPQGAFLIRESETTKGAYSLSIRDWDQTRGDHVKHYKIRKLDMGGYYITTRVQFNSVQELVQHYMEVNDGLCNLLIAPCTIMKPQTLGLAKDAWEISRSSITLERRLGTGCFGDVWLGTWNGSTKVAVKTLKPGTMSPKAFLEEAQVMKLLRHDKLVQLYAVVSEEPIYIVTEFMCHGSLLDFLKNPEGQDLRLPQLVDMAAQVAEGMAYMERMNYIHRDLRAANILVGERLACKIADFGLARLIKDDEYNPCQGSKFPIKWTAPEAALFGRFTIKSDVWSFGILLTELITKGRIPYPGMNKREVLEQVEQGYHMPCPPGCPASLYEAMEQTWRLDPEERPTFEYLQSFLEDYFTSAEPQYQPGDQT
# Chain of Receptor-type tyrosine-protein kinase FLT3 (Homo sapiens) (P36888 whole entry): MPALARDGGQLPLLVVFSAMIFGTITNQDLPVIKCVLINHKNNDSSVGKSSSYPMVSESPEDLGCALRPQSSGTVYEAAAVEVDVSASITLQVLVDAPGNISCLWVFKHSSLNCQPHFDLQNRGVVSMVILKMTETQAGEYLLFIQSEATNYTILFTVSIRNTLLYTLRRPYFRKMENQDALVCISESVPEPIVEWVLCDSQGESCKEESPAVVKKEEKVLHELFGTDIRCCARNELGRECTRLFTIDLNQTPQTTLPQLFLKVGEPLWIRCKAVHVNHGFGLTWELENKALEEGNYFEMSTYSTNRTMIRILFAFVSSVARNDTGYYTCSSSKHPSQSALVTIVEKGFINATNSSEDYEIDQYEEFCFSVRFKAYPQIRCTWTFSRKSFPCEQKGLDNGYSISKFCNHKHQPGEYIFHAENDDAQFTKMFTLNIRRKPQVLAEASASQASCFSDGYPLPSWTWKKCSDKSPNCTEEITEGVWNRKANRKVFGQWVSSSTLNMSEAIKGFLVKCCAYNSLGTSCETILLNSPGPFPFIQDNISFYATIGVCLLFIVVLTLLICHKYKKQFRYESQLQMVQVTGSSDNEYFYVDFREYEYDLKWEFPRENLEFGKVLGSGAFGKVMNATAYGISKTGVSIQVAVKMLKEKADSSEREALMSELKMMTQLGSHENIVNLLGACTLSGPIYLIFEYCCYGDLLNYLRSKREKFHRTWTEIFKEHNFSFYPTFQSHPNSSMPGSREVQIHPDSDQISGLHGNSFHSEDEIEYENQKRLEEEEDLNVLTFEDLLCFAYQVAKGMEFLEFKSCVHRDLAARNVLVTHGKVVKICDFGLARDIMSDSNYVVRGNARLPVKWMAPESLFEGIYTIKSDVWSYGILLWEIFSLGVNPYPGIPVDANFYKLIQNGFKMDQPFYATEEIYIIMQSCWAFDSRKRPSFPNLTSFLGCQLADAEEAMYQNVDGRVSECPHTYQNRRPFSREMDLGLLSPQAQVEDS
# Chain of Tyrosine-protein kinase Fer (Homo sapiens) (P16591 whole entry, looked up): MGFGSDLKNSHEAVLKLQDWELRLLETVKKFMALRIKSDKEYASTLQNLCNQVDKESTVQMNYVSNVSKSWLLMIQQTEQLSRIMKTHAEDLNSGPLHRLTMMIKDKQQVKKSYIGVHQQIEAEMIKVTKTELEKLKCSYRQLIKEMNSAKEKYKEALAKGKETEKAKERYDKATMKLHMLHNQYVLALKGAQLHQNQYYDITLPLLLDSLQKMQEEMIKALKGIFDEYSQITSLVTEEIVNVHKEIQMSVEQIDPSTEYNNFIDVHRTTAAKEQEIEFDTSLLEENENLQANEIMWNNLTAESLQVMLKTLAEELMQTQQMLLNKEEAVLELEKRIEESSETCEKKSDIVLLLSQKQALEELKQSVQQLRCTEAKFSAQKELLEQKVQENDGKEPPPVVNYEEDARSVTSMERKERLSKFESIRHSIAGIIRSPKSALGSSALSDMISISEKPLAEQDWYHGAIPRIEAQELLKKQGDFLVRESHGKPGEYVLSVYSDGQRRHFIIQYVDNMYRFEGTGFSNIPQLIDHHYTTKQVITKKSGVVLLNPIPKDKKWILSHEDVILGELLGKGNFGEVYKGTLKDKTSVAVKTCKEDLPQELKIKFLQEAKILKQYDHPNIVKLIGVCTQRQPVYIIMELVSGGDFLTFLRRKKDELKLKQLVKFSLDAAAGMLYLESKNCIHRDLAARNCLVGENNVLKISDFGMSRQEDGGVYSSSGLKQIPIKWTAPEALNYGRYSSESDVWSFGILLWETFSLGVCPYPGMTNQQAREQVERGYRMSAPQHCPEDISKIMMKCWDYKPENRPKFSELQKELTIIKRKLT
# Chain of G protein-coupled receptor kinase 5 (Homo sapiens) (P34947 whole entry, looked up): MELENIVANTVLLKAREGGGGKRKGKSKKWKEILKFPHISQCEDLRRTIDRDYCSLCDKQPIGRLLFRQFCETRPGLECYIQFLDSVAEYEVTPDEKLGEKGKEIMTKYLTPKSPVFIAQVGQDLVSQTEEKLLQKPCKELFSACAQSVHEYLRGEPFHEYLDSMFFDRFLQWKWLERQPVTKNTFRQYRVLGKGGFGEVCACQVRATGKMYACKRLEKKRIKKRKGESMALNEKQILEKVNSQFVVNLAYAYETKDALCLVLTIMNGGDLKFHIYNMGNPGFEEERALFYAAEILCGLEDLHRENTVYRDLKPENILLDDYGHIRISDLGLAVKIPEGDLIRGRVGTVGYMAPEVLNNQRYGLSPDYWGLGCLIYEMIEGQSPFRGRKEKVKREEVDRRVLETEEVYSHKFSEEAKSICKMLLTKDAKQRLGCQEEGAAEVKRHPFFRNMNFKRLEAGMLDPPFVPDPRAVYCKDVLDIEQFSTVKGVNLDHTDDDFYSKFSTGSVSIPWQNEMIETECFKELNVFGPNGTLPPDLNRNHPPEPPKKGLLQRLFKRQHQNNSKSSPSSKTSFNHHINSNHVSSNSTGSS
# Chain of Vascular endothelial growth factor receptor 3 (Homo sapiens) (P35916 whole entry): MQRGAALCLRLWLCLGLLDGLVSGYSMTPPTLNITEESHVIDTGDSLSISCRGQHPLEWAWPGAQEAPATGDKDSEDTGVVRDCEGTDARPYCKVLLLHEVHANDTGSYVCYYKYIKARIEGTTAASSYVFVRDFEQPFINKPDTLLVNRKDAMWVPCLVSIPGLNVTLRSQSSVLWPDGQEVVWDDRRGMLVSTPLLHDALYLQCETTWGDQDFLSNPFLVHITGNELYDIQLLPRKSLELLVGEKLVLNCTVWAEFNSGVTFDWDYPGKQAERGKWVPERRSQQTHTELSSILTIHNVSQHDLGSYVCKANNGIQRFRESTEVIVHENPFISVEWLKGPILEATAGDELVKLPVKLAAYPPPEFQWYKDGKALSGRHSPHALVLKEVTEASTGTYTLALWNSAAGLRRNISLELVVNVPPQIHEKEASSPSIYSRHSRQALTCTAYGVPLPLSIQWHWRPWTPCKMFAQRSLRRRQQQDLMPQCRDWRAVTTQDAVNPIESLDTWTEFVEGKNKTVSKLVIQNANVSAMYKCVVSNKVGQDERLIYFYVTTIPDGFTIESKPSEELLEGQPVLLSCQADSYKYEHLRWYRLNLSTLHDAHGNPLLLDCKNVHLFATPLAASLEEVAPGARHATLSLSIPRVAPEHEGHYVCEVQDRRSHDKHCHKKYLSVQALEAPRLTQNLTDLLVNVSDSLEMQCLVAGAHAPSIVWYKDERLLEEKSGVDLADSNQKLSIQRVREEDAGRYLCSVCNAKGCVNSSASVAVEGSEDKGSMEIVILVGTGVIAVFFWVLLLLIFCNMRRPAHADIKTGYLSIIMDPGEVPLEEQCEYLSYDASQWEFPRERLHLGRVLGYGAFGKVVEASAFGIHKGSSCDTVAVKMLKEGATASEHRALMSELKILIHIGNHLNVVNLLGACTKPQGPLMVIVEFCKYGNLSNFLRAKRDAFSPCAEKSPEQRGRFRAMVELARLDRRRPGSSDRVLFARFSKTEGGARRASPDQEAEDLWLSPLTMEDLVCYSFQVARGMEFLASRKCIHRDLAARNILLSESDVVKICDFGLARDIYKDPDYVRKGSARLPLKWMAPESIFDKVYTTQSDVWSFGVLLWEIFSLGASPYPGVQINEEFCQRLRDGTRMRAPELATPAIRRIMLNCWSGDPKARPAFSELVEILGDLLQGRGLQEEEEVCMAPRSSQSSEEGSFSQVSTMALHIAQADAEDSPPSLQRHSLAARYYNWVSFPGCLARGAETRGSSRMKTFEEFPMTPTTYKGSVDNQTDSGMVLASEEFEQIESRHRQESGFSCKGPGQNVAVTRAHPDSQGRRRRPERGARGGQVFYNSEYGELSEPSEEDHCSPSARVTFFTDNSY
Structure (SMILES),residual activity [1] [%],residual activity [2] [%],residual activity [3] [%],residual activity [4] [%],residual activity [5] [%],residual activity [6] [%],residual activity [7] [%],residual activity [8] [%],residual activity [9] [%],residual activity [10] [%],residual activity [11] [%],residual activity [12] [%],residual activity [13] [%],residual activity [14] [%],residual activity [15] [%],residual activity [16] [%],residual activity [17] [%],residual activity [18] [%],residual activity [19] [%],residual activity [20] [%]
Nc1ccc2ncnc(NCCc3ccc(Oc4ccccc4)cc3)c2c1,84,91,87,84,54,26,33,9,15,6,72,75,66,72,68,97,95,110,–,–
Cc1ccc(NC2=CC(=O)c3sc(C)nc3C2=O)cc1,96,97,104,90,96,91,85,81,95,84,96,82,93,86,–,99,85,84,109,79
CC(=O)c1ccc(N2CCOCC2)cc1O,–,133,94,110,106,97,102,86,93,88,–,80,96,91,89,86,91,95,102,–
O=C1Nc2ccc(Br)cc2/C1=C\c1cc2c([nH]1)CCCC2,–,107,78,–,17,20,3,1,1,1,11,–,–,24,42,100,–,–,72,3
Cc1cccc(-c2[nH]c(C(C)(C)C)nc2-c2ccc3c(c2)OCO3)n1,–,–,87,–,86,84,–,87,99,90,–,105,93,96,83,103,87,97,88,–
CC#CC(=O)Nc1cc2c(Nc3ccc(F)c(Cl)c3)ncnc2cn1,94,118,81,105,94,101,96,85,98,93,88,96,88,91,84,93,83,98,95,83
N#CC(C#N)=C(N)/C(C#N)=C/c1ccc(O)cc1,–,–,91,–,96,90,100,86,94,95,79,–,91,84,61,–,95,98,96,86
O=C(Nc1cccc(Nc2cc(Nc3cccc(C(F)(F)F)c3)ncn2)c1)C1CC1,92,113,86,90,99,61,108,128,97,61,71,92,36,100,70,100,97,102,81,37
c1ccc(-c2n[nH]c3c2oc2ccccc23)cc1,–,–,–,–,13,1,6,0,3,1,6,86,51,84,30,94,86,95,49,1
